TEAD-YAP block – TEAD-YAP interaction inhibition. HEK-TIYL cells, TEAD-Gal4/YAP UAS-luciferase luminescence. inhibition, % at 9.12 µM. 640,000 compounds, 1.4% hits; in the data active means inhibition above about 32%
GPR151 ag – activates the human receptor GPR151. Q8TDV0. PathHunter beta-arrestin GPR151 cells, luminescence. activation, % at 11.2 µM. 650,000 compounds, 1% hits; in the data active means activation above about 4.9%
FBW7 act – human FBW7 E3 ligase activation, primary screen | normalized activity (activation), % at 26.1 µM | Q969H0 | 650,000 compounds, 0.13% hits | AID 1259310 | AlphaScreen FBW7–phospho-cyclin E peptide binding, activator screen; in the data active means normalized activity above about 1.9%;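 further: purified mutant Fbw7 with reduced substrate affinity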
MITF inh – inhibitors of human MITF; O75030; AlphaScreen MITF homodimerization, bead proximity signal; inhibition, % at 2.6 µM; 650,000 compounds, 0.91% hits; AID 1259374; in the data active means inhibition above about 50%
Target sequence (O75030 whole entry, looked up): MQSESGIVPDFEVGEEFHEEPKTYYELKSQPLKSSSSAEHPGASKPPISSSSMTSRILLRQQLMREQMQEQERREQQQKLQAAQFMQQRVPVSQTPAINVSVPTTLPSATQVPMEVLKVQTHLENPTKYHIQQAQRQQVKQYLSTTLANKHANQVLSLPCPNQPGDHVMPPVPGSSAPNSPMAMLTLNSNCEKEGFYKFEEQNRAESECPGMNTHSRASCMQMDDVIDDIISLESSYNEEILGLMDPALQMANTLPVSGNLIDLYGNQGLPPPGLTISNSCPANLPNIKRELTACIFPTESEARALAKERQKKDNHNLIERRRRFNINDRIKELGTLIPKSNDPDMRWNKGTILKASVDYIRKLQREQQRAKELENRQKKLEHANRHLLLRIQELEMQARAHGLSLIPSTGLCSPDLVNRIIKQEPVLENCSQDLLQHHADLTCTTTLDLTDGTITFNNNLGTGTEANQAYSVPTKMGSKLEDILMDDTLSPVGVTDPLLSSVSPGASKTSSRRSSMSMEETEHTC
A number is an active result; i = inactive; nt = not tested or not shown. Hits are enriched below; roughly 3.5% of the tested compounds scored in any of these assays.

SMILES	TEAD-YAP block	GPR151 ag	FBW7 act	MITF inh
CC1CCN(S(=O)(=O)c2ccc(F)c(C#N)c2)CC1	i	i	i	i
CCOCCOC(=O)C1=C(C)NC2=C(C(=O)CC(c3ccc(OC)cc3)C2)C1c1ccccc1Cl (centres undefined)	i	i	i	i
COc1ccc(C)cc1NC(=O)CN1CCOCC1	i	i	i	i
CCCCOC(=O)CSC1=C(C#N)C(c2ccccc2)CC(=O)N1 (centres undefined)	45	i	i	i
CC(C)(C)n1nc(Cc2cccc3ccccc23)c2c(N)ncnc21	nt	i	nt	i
COc1cccc(C=Nc2ccc3[nH]ncc3c2)c1O	i	i	6.3	i
CC1(C)CC(N2CCCCC2)=CC(=[N+]2CCCCC2)C1	75	i	i	i
COC(CNC(=O)c1ccc2c(c1)N=C(C)c1cc(Cl)ccc1S2)OC	38	i	i	i
COc1cccn2c(C(=O)Nc3cccc(N(C)C)c3)c(C(F)(F)F)nc12	i	i	i	i
Cc1cc(C)c(C(=O)N2CCC(=O)N(Cc3cn4cccc(C)c4n3)CC2)[nH]1	i	i	i	i
O=C(c1ccccc1)N1CCN(CC2CC3C=CC2C3)CC1 (centres undefined)	i	i	i	i
CNC(=O)c1ccccc1Nc1cc(NC(=O)Cc2ccc3c(c2)OCO3)ncc1C(F)(F)F	75.1	i	i	i
Cc1sc(NC(=O)c2ccncc2)nc1-c1ccc2c(c1)CCN2C(=O)C1CC1	38	i	i	i
CC1(C)CC(CCNC(=O)CCc2nnc(-c3ccsc3)o2)(c2ccccc2)CCO1 (centres undefined)	i	i	i	i
CCc1cc2c(SCC(=O)c3ccccc3)ncnc2s1	i	i	i	i
COc1ccc(/C=C/c2nc3ccccc3[nH]2)cc1	88	i	i	i
COc1ccc(OC)c(C2CC(=O)c3c([nH]c(C(=O)OC(C)C)c3C)C2)c1 (centres undefined)	50	i	i	i
COC(=O)c1sc(NC(=O)CSc2ncccc2-c2nc3ccccc3[nH]2)nc1C	i	i	i	i
CCn1cnc2cc(NCc3cc(OC)c(OC)c(OC)c3)ccc21	58	i	i	i
Cc1ccc(-c2cn3ccccc3n2)cc1C	59	i	i	i
Cc1ccc(/C=C/C2=NC(=C\c3cccc([N+](=O)[O-])c3)/C(=O)O2)cc1	i	i	i	i
COc1cc(C)c(C)cc1S(=O)(=O)NCC1COC2(CCCC2)O1 (centres undefined)	i	i	i	i
CCN1C(=S)N2CCCN2C1c1ccccc1 (centres undefined)	i	i	i	i
COc1ccc(N2CCN(C3CCCN(Cc4ccncc4)C3)CC2)cc1 (centres undefined)	i	i	i	i
Cc1ccc(S(=O)(=O)Nc2ccccc2C(=O)Nc2ccc(-c3nc4ccccc4o3)cc2)cc1	38.9	i	i	i
SMILES	TEAD-YAP block	GPR151 ag	FBW7 act	MITF inh
N#Cc1c(Cl)nsc1N/N=C/c1ccccc1	41.5	i	i	i
CC(C)N(C(=O)Cn1c(SCC(=O)N2CCCCCC2)nc2ccccc21)C(C)C	i	i	i	i
Cc1cccc(NC(=O)CSc2nc3c(c(=O)n2C)SCC3)c1C	37	i	i	i
CCN(CC)c1ccc(/C=N/N=C(N)N)c(O)c1	50	i	i	i
COC(=O)C1CCN(Cc2ccc3c(c2)CN(C(=O)CC(C)(C)C)CCO3)CC1	i	i	i	i
O=C(NCc1cccs1)c1nc2c(nnn2Cc2ccc(F)cc2)c(=O)[nH]1	i	i	i	i
O=c1nc2s/c(=C\c3ccco3)c(=O)n2nc1Cc1ccc(F)cc1	i	i	i	70
O=C1Nc2cc(C(=O)N3CCN(Cc4ccc5c(c4)OCO5)CC3)ccc2NC1CSCc1ccc(F)cc1 (centres undefined)	48	i	i	i
CC(=O)CCN1C(=O)C(=O)c2cc(Br)ccc21	i	i	i	i
CC1CCc2nn(CC(=O)NCCCc3ccccc3)cc2C1 (centres undefined)	i	i	i	i
CC(=O)c1ccc2c(c1)C1C=CCC1C(c1ccc(C(=O)O)cc1)N2 (centres undefined)	i	i	i	67.2
CSc1nnc(C)c(=O)n1COC(=O)c1ccccc1I	i	i	i	i
CN=c1scc(-c2ccccc2Br)n1/N=C/c1ccc[nH]1	88.2	i	i	i
O=C(Nc1ccc(Br)cn1)c1cc2nc(-c3ccc(Br)cc3)cc(C(F)(F)F)n2n1	i	i	i	i
COc1ccc2oc(-c3cccc(NC(C)=O)c3)nc2c1	40.4	i	i	i
Nc1cccc(Oc2ccc3c(c2)C(=O)N(c2cccc(N)c2)C3=O)c1	i	i	i	i

Screens as filed in PubChem BioAssay.
